PubChem BioAssay
Results filed as inconclusive are left out. Activity calls are given as the source filed them.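 How the source made its calls, unless noted: active means viability at or below 30% in both replicate assays; inconclusive means viability at or below 30% in just one of the two assays; inactive means the rest.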

Assays:
[1] = reducers of endogenous Her2 protein level, primary screen, SKBR3 breast tumor cells, AlphaScreen, ATP viability (AID 461;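 active means Her2 level under about 52% in both replicate screens, with viability over 70% of control, limit read from the data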;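 on Her2 level: lower value means less Her2 protein in the cells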;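 on viability: percent of carrier control wells set as 100% viability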); settings: 18-24 h, measured here: SKBR3 viability, ATP luminescence, at 10 µM
[2] = target: Receptor tyrosine-protein kinase erbB-2 (Homo sapiens) (UniProt P04626); test: as above; settings: 18-24 h, at 10 µM, stronger effect = lower value
[3] = SK-BR-3 cell growth inhibitors, pilot screen, 24 h, human (AID 572;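 active means viability at or below 10% of carrier control in both of two separate runs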;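 further: compound exposure lasted between 18 and 24 h rather than exactly 24 h; 100% = carrier-treated control wells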); settings: SK-BR-3 viability, CellTiter-Glo luminescence, at 10 µM, stronger effect = lower value
[4] = HUVEC growth inhibition – cell-based, human, primary screen (AID 575); settings: HUVEC proliferation, CellTiter-Glo luminescence, 72 h; at 10 µM; stronger effect = lower value;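 further: 100% = median of untreated cell wells with 0.1% DMSO on each plate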
[5] = growth inhibitors of H69AR lung tumor, primary screen, human, duplicate replicates (AID 580;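 active means viability at or under a set limit in both replicates, limit being median viability minus 3 SD, cut at about 48% in these data, passing the limit was not always enough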;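 further: 100% = mean luminescence of untreated wells and 0% = no signal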); settings: H69AR lung tumor cells viability, ATP luminescence, 72 h; at 10 µM; stronger effect = lower value
[6] = reversal of MRP1-mediated doxorubicin resistance, pilot screen, H69AR cells, doxorubicin co-treatment (AID 601;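 active means viability loss from added drug above about 55%, and viability with drug at most 40%, in both replicates, limit read from the data, passing the limit was not always enough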); settings: CellTiter-Glo, 72 h, at 10 µM; for differential viability (reversal): stronger effect = higher value
[7] = 384-well plate pilot, post-Golgi transport modulator project, inhibition of yeast transport mutant growth (AID 636; in the data active means inhibition above about 31%); settings: absorbance 615 nm, about 18 h, stronger effect = higher value
[8] = growth suppression of yeast trafficking mutant, preliminary HTS, modulators of trafficking downstream of Golgi apparatus project, 1536-format plate, OD 615 nm (AID 637; in the data active means inhibition above about 30%); settings: yeast transport mutant growth, absorbance 615 nm, 18 h; stronger effect = higher value
[9] = OD615 S. cerevisiae growth inhibition, permissive medium, pilot counter-assay, permissive growth control for S. cerevisiae lifespan shortening project (AID 705;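 active means growth inhibition above 25% in both replicates, a cutoff set 3 SD above the mean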); settings: OD615, 24 h, at 10 µM, stronger effect = higher value
[10] = Restrictive medium S. cerevisiae growth inhibition, OD615, pilot screen of yeast lifespan reduction project, restrictive growth control (AID 706;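 active means growth inhibition above a set limit, 3 SD over mean compound inhibition, in both replicates, cut at about 43% in these data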;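 further: modified DeaD lifespan yeast strain shifted to restrictive glucose medium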); settings: OD615, 48 h, at 10 µM, stronger effect = higher value
[11] = viability gain of MRP-1-high H69AR cells under doxorubicin, pilot screen, MRP-1 activator project, CellTiter-Glo, duplicate (AID 807;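 active means viability increase at or above a cutoff of the median across tested compounds plus 3 SD, cut at about 8.5% in these data, passing the limit was not always enough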;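 further: compound pretreatment 18-22 h then 72 h combined with doxorubicin; 0% = doxorubicin alone and 100% = vehicle without doxorubicin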); settings: H69AR viability with doxorubicin, CellTiter-Glo luminescence; at 10 µM; stronger effect = higher value
[12] = growth suppression of beta-catenin knockout HCT116, pilot screen, human colon tumor cells (AID 823;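 active means cell viability at or below a set limit in both duplicate runs, the limit being the all-compound median minus 4 SD, cut at about 23% in these data, passing the limit was not always enough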;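 further: 0% = wells killed by 20 µM Hyamine and 100% = untreated DMSO cell wells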); settings: CellTiter-Glo, 60 h, at 10 µM, stronger effect = lower value
[13] = growth suppression of PTEN-deleted HCT116, pilot screen, cell-based, HCT116 clonal line, CellTiter-Glo (AID 824;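 active means viability at or below 27.92% in each of two runs, the all-compound median minus 4 SD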;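 further: 0% = 20 µM Hyamine control and 100% = vehicle cell control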); settings: 60 h, at 10 µM, stronger effect = lower value
[14] = inhibitors of the yeast RAM network, pilot screen, dse1pr::URA3 reporter, 5-FOA selection (AID 869;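 active means inhibition over a set limit, the all-compound mean plus 3 SD, in both replicate runs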;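 further: 0% = DMSO wells with no growth and 100% = 10 µM 1-NA-PP1 with full growth; RAM network block rescues cells from 5-FOA so hits raise OD615 growth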); settings: S. cerevisiae dse1pr::URA3 5-FOA growth, OD615, 2 d; at 10 µM; stronger effect = higher value; strain carries analog-sensitive mutant Cbk1 kinase
[15] = RAM signaling pathway blockade in yeast – S. cerevisiae, Pdr1DBD-CYC8 efflux-inhibited sensitized strain, primary screen (AID 1298;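 active means RAM network inhibition above 8.4% in each of two replicates, 3 SD over the compound average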;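 further: 0% = DMSO untreated cells without growth and 100% = 10 µM 1-NA-PP1 full growth; higher means more yeast growth rescued from 5-FOA killing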); settings: S. cerevisiae cbk1-as DSE1-URA3 strain, 5-FOA growth OD615, 2 d; at 50 µM; stronger effect = higher value
[16] = H69AR cells + 2 uM doxorubicin, measured here: viability with 2 uM doxorubicin, stronger effect = lower value
[17] = H69AR cells, compound alone cytotoxicity

Receptor tyrosine-protein kinase erbB-2 (Homo sapiens), sequence (P04626 whole entry, looked up): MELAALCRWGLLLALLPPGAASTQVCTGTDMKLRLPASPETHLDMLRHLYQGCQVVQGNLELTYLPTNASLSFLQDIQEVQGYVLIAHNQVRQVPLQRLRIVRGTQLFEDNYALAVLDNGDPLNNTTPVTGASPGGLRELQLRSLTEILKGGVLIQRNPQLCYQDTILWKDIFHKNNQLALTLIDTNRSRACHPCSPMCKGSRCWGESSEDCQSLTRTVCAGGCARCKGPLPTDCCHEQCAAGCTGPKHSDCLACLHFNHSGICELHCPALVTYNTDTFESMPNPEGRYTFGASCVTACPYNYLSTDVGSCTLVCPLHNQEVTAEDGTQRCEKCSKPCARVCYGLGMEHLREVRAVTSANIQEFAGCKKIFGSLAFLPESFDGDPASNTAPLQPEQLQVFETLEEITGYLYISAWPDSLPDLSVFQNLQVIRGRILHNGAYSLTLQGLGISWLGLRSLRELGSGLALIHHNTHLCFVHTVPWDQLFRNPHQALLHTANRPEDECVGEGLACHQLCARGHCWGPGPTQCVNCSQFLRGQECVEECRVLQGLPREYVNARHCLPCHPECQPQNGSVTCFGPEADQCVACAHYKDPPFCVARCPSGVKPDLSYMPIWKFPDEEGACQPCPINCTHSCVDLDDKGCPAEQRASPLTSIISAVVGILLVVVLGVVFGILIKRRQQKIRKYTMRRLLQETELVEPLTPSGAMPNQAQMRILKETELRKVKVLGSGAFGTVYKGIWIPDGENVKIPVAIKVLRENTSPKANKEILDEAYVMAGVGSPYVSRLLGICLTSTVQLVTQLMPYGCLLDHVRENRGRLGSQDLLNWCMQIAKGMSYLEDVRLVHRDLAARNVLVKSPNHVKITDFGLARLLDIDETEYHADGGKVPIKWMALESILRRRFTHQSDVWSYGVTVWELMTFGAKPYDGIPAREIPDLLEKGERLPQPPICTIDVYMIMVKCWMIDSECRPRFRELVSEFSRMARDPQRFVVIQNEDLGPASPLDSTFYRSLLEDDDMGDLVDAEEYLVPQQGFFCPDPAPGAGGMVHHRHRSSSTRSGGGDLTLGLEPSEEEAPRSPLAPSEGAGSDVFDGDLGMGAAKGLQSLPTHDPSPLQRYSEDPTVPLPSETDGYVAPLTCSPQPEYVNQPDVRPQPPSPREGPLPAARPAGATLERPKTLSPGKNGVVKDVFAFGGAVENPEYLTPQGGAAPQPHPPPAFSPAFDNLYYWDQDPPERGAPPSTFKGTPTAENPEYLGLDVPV

Cc1cccc(C(=O)N2CCN(C(=O)c3cccc(C)c3)C(C)C2)c1 (stereo not given)
inactive: Her2 level [2] 116% | viability [3] 110% | viability [4] 107% | viability [5] 90.3% | differential viability (reversal) ([6]; H69AR cells + 2 uM doxorubicin) 2.61% | inhibition [7] -1.76% | inhibition [8] 24.8% | growth inhibition [9] -19.2% | growth inhibition [10] -9.12% | viability increase [11] 0.74% | viability [12] 95.9% | viability [13] 96.2% | inhibition [14] 0.75% | RAM network inhibition [15] 0.55%
87.7%: viability [6, 16]
90.3%: viability [6, 17]
110%: viability [1]

O=C(Nc1ccc(N2CCCC2)cc1)c1ccc(Br)o1
85.2%: viability [6, 16]
101%: viability [6, 17]
inactive: Her2 level [2] 93.5% | viability [3] 93.5% | viability [4] 94.3% | viability [5] 101% | differential viability (reversal) ([6]; H69AR cells + 2 uM doxorubicin) 15.6% | inhibition [7] 0.27% | inhibition [8] 1.97% | growth inhibition [9] 3.95% | growth inhibition [10] 14.9% | viability increase [11] -0.48% | viability [12] 94% | viability [13] 92.3% | inhibition [14] 3.5% | RAM network inhibition [15] 6.03%
93.5%: viability [1]

CC1(C)CC(=O)C2=C(C1)NC(=O)CC2c1ccc(N(CCC#N)CCC#N)cc1 (stereo not given)
inactive: Her2 level [2] 120% | viability [3] 101% | viability [4] 101% | viability [5] 110% | differential viability (reversal) ([6]; H69AR cells + 2 uM doxorubicin) 23.6% | inhibition [7] -5.68% | inhibition [8] -1.8% | growth inhibition [9] -9.4% | growth inhibition [10] -8.29% | viability increase [11] 0.18% | viability [12] 91.5% | viability [13] 100% | inhibition [14] 1.41% | RAM network inhibition [15] 1.8%
110%: viability [6, 17]
86.6%: viability [6, 16]
101%: viability [1]

NC(=O)CSc1cn(CCNC(=O)c2cccs2)c2ccccc12
93.4%: viability [6, 17]
91.9%: viability [6, 16]
99.5%: viability [1]
inactive: Her2 level [2] 92.5% | viability [3] 99.5% | viability [4] 99.4% | viability [5] 93.4% | differential viability (reversal) ([6]; H69AR cells + 2 uM doxorubicin) 1.49% | inhibition [7] -4% | inhibition [8] -2.83% | growth inhibition [9] -14.1% | growth inhibition [10] -28% | viability increase [11] -0.44% | viability [12] 107% | viability [13] 94.8% | inhibition [14] 1.34% | RAM network inhibition [15] 5.84%

COc1ccc(C2CC(c3ccco3)n3ncnc3N2)cc1 (stereo not given)
88%: viability [1]
inactive: Her2 level [2] 97% | viability [3] 88% | viability [4] 93.1% | viability [5] 95.4% | differential viability (reversal) ([6]; H69AR cells + 2 uM doxorubicin) -3.17% | inhibition [7] -3.07% | inhibition [8] -8.5% | growth inhibition [9] -4.26% | growth inhibition [10] 1.61% | viability increase [11] -0.91% | viability [12] 97.7% | viability [13] 94.6% | inhibition [14] 2.36% | RAM network inhibition [15] 0.32%
98.6%: viability [6, 16]
95.4%: viability [6, 17]

COc1cc(NC(=O)C2C3C=CC(C3)C2C(=O)O)c(OC)cc1Cl (stereo not given)
inactive: Her2 level [2] 95% | viability [3] 86% | viability [4] 98.4% | viability [5] 98.3% | differential viability (reversal) ([6]; H69AR cells + 2 uM doxorubicin) 4.4% | inhibition [7] -2.16% | inhibition [8] -3.61% | growth inhibition [9] -4.4% | growth inhibition [10] -20.4% | viability increase [11] -1.99% | viability [12] 101% | viability [13] 91.8% | inhibition [14] 2.7% | RAM network inhibition [15] 1.54%
93.9%: viability [6, 16]
86%: viability [1]
98.3%: viability [6, 17]

CC(=O)NC(C)C(=O)OCC(=O)Nc1ccc(Br)cc1 (stereo not given)
inactive: Her2 level [2] 80.5% | viability [3] 95% | viability [4] 93.9% | viability [5] 94.5% | differential viability (reversal) ([6]; H69AR cells + 2 uM doxorubicin) 4.86% | inhibition [7] 0.13% | inhibition [8] -4.17% | growth inhibition [9] -14.2% | growth inhibition [10] -18.7% | viability increase [11] 0.09% | viability [12] 99.7% | viability [13] 100% | inhibition [14] 2.33% | RAM network inhibition [15] 1.92%
94.5%: viability [6, 17]
89.7%: viability [6, 16]
95%: viability [1]

COc1ccc(C2CC(c3ccc(Cl)cc3Cl)Nc3nc(N)nn32)cc1 (stereo not given)
90.2%: viability [6, 16]
inactive: Her2 level [2] 92% | viability [3] 94% | viability [4] 115% | viability [5] 94% | differential viability (reversal) ([6]; H69AR cells + 2 uM doxorubicin) 3.8% | inhibition [7] -1.67% | inhibition [8] -0.5% | growth inhibition [9] 12.9% | growth inhibition [10] 31.5% | viability increase [11] 0.19% | viability [12] 85.3% | viability [13] 73.3% | inhibition [14] 2.17% | RAM network inhibition [15] 8.01%
94%: viability [1] | viability [6, 17]

CCn1cc(SCC(=O)NCC2CCCO2)c2ccccc21 (stereo not given)
94.9%: viability [6, 16]
88%: viability [1]
85.5%: viability [6, 17]
inactive: Her2 level [2] 93.5% | viability [3] 88% | viability [4] 102% | viability [5] 85.5% | differential viability (reversal) ([6]; H69AR cells + 2 uM doxorubicin) -9.37% | inhibition [7] -4.67% | inhibition [8] -0.5% | growth inhibition [9] 4.53% | growth inhibition [10] -6.71% | viability increase [11] -1.64% | viability [12] 94.8% | viability [13] 99.9% | inhibition [14] 1.44% | RAM network inhibition [15] 4.96%

Cc1ccc(S(=O)(=O)NCCSc2nnnn2-c2ccc(C(N)=O)cc2)cc1
116%: viability [1]
inactive: Her2 level [2] 101% | viability [3] 116% | viability [4] 126% | viability [5] 101% | differential viability (reversal) ([6]; H69AR cells + 2 uM doxorubicin) -1.94% | inhibition [7] 0.53% | inhibition [8] -2.17% | growth inhibition [9] -3.29% | growth inhibition [10] -2.84% | viability increase [11] -1.69% | viability [12] 92.1% | viability [13] 89.8% | inhibition [14] -0.71% | RAM network inhibition [15] 1.74%
101%: viability [6, 17]
103%: viability [6, 16]
